Some of the results follow. The hit rate among all sequences tested is not known here.
Biological target: furin, P09958
Assay: furin cleavage Z-score vs untreated control; higher = more cleavage, active = 3.5 or more, inactive = 1 or less, 8 variable residues between constant flanks
Summary of the method: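 Furin cleavage was scored on 8-mer peptides joined to a cDNA oligonucleotide and bound to magnetic beads at the N-terminus. Digestion with purified furin (1:10 enzyme:substrate, 0.01 ml, 50 mM HEPES pH 7.5, CaCl2, NaCl) lasted 7.5, 15 or 30 min. Freed DNA was tagged with adapters by PCR, sequenced and counted; the cleavage Z-score is the lowess-adjusted log count versus furin-free reactions, scaled by median absolute deviation.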

Chain of furin, P09958 (P09958 whole entry): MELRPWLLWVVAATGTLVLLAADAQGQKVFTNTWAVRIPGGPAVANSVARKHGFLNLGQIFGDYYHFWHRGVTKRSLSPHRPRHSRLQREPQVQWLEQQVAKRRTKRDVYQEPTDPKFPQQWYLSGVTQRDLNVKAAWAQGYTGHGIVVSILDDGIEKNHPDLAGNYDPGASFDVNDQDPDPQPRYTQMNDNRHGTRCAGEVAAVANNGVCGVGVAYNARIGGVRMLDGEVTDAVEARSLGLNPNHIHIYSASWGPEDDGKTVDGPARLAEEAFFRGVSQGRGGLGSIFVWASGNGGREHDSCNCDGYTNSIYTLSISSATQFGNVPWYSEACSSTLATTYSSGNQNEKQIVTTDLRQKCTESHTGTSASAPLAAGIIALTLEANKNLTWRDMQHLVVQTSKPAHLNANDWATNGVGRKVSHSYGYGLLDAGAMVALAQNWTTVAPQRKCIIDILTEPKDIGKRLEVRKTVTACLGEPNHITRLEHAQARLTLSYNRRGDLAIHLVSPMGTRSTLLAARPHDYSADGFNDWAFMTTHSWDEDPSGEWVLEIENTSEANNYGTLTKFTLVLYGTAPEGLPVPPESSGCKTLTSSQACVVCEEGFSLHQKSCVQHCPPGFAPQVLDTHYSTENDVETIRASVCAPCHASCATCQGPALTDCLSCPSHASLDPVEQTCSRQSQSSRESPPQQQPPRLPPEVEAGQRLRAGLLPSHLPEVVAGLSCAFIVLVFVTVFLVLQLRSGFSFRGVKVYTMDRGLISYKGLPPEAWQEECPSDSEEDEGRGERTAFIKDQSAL

Sequence	furin cleavage Z-score (7.5 min)	furin cleavage Z-score (15 min)	furin cleavage Z-score (30 min)
CAAGIAYFSMAGNASASA [HC339]	-0.0596 (inactive)	0.534 (inactive)	-0.966 (inactive)
CAGGSRWRRSAGNASASA [FS-124]	6.79 (active)	5.09 (active)	5.21 (active)
CAQGNRWRRSAGNASASA [FS-139]	14.1 (active)	13 (active)	9.79 (active)
CAITYSTYGKAGNASASA [HC806]	0.0361 (inactive)	-1.76 (inactive)	1.03
CAAGQRLRRDAGNASASA [FS-395]	12 (active)	10.2 (active)	8.42 (active)
CACVPRMRRPAGNASASA [FS-753]	0.288 (inactive)	-2.19 (inactive)	0.777 (inactive)
CAAVPRLRRDAGNASASA [FS-644]	11.8 (active)	12.1 (active)	8.75 (active)
CAAVGRAGRDAGNASASA [FS-11]	0.567 (inactive)	1.42	0.637 (inactive)
CAGDVVCCSMAGNASASA [HC2116]	0.0391 (inactive)	-0.825 (inactive)	-0.011 (inactive)
CAVVCASMSYAGNASASA [HC81]	0.42 (inactive)	1.25	-0.0546 (inactive)
CAGGPRKRRAAGNASASA [FS-26]	5.06 (active)	5.01 (active)	3.88 (active)
CASQRRKRRAAGNASASA [FS-381]	6.33 (active)	6.94 (active)	4.52 (active)
CAVLVRKRRAAGNASASA [FS-1178]	12 (active)	12.9 (active)	8.97 (active)
CAVLVVLLLFAGNASASA [HC346]	-1.01 (inactive)	-0.224 (inactive)	-0.108 (inactive)
CAVLVGGVLAAGNASASA [HC991]	-0.269 (inactive)	-2.26 (inactive)	-1.24 (inactive)
CAKSYRKRRAAGNASASA [FS-47]	9.96 (active)	10.6 (active)	7.5 (active)
CAGAPLGGAAAGNASASA [HC231]	-0.433 (inactive)	-0.224 (inactive)	-0.596 (inactive)
CAEQVTSTWVAGNASASA [HC2182]	1.33	-1.99 (inactive)	0.572 (inactive)
CAVVCCSSSYAGNASASA [HC2057]	0.153 (inactive)	-0.457 (inactive)	-1.02 (inactive)
CALPRRPARSAGNASASA [FS-1231]	5.68 (active)	6.25 (active)	4.95 (active)
CARLRKQARAAGNASASA [FS-2711]	0.606 (inactive)	1.95	3
CAVPRRPARAAGNASASA [FS-150]	9.11 (active)	8.34 (active)	7.62 (active)

Sequence	furin cleavage Z-score (7.5 min)	furin cleavage Z-score (15 min)	furin cleavage Z-score (30 min)
CADLGRPARSAGNASASA [FS-1447]	-0.204 (inactive)	-0.114 (inactive)	1.88
CAVPESDAAAAGNASASA [HC1128]	-0.849 (inactive)	-1.42 (inactive)	-1.68 (inactive)
CAVKPRPARSAGNASASA [FS-1499]	10.9 (active)	11.1 (active)	7.25 (active)
CAVTPCAAEEAGNASASA [HC1376]	-0.828 (inactive)	-1.48 (inactive)	-0.78 (inactive)
CAVVCCMMSYAGNASASA [HC108]	0.208 (inactive)	0.787 (inactive)	1.59
CAVVCCSTSYAGNASASA [HC2058]	1.72	0.804 (inactive)	2.04
CARFKRQTSYAGNASASA [FS-2923]	8.28 (active)	8.05 (active)	8.39 (active)
CARFPRAAHPAGNASASA [FS-2139]	3.15	2.75	4.11 (active)
CAVVCCSYSYAGNASASA [HC2049]	0.949 (inactive)	0.0975 (inactive)	-1.13 (inactive)
CARFPRAYSYAGNASASA [FS-2924]	-0.296 (inactive)	0.732 (inactive)	4.36 (active)
CARFPRTWWQAGNASASA [FS-1949]	0.217 (inactive)	-0.0617 (inactive)	0.886 (inactive)
CASTPCSAHPAGNASASA [HC2579]	-0.671 (inactive)	0.373 (inactive)	0.672 (inactive)
CARLDRSYSYAGNASASA [FS-2986]	0.288 (inactive)	-0.0412 (inactive)	-1.47 (inactive)
CAMWECSQHLAGNASASA [HC1688]	0.266 (inactive)	1.15	1.3
CADTPCSGSWAGNASASA [HC1831]	-0.725 (inactive)	-0.574 (inactive)	-0.127 (inactive)
CALGVRVCEKAGNASASA [HC1453]	-0.269 (inactive)	-0.873 (inactive)	-1.56 (inactive)
CAIAAAGQLDAGNASASA [HC1640]	0.168 (inactive)	-0.469 (inactive)	-1.87 (inactive)
CAKRLRRRREAGNASASA [FS-1224]	6.7 (active)	5.88 (active)	4.7 (active)
CAKRARVVREAGNASASA [FS-262]	9.07 (active)	8.16 (active)	7.16 (active)
CAKRSRRIRPAGNASASA [FS-1461]	-0.256 (inactive)	1.6	0.134 (inactive)
CASRDRRRREAGNASASA [FS-195]	10.8 (active)	10.8 (active)	7.22 (active)

From the supplement of paper PMC3545927
